# In PubChem BioAssay AID488890 (Southern Research Specialized Biocontainment Screening …, 2010):
# Screen size: about 320,000 compounds; about 1,300 (0.41%) were called active. Another 3% or so got no clear call; they are omitted. The rule behind the calls is not given here. These entries were drawn from the full list. Measured potencies and affinities stand elsewhere.
# Assay: growth inhibition of non-replicating M. tuberculosis (AID 488890);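 note: plate controls were DMSO cells for no effect and high antibiotic wells for full effect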
# Details: Mycobacterium tuberculosis non-replicating, at 25 µM, stronger effect = higher value
row,SMILES,inhibition [%]
1,O=C(Nc1cccc(S(=O)(=O)N2CCCCCC2)c1)C1CCC1,-14
2,CCc1ccc(NC(=O)Nc2cccc(OC)c2)cc1,60.4
3,COc1ccc(OCC(=O)NNC(=O)C(=O)Nc2ccccc2)cc1,75.3
4,CCc1ccc(NC(=O)COc2cccc(-n3cnnn3)c2)cc1,23.8
5,COc1ccc(NC(=O)C(=O)NNC(=O)COc2ccc(OC)cc2)cc1,6.66
6,COC(=O)c1ccc(NC(=O)c2cccc(OC)c2)cc1,27.8
7,COc1ccc(OCC(=O)NNC(=O)C(=O)Nc2ccc(C)cc2)cc1,7.2
8,CCCC(c1nnnn1Cc1ccco1)N1CCC(C(N)=O)CC1 (centres undefined),-17.6
9,Cc1ccc(CN2CCSc3ccc(C(=O)NCc4ccccn4)cc32)cc1,29.8
10,CC(=O)Nc1cccc(NC(=O)c2cc(-c3cccnc3)nc3ccc(Cl)cc23)c1,14.7
11,CCc1ccc(N(CC(=O)NCc2ccco2)C(=O)CCC(=O)Nc2ccccn2)cc1,-13.9
12,CCC(C)c1ccc(O)c(NC(=O)c2cccnc2)c1 (centres undefined),5.33
13,CCC(C)c1ccc(O)c(N)c1 (centres undefined),1.15
14,CC(C)CN(C(=O)COC(=O)C1=COCCO1)c1c(N)n(Cc2ccccc2)c(=O)[nH]c1=O,0.83
15,O=C(CC1SC(N2CCOCC2)=NC1=O)Nc1cccc(C(F)(F)F)c1 (centres undefined),9.06
16,COc1cccc(NC(=O)CCN2C(=O)c3ccc([N+](=O)[O-])cc3C2=O)c1,-4.23
17,C=CCN1C(=O)C(CC(=O)Nc2ccccc2)S/C1=N/c1nccs1 (centres undefined),-1.19
18,Cc1cc(=O)[nH]c(N2CCCC2)n1,-4.14
19,Cc1cc(C)n(-c2nnc(C)c(=O)[nH]2)n1,1.82
20,CCc1c(C)nc(SCc2cccnc2)[nH]c1=O,-9.77
21,Cc1nn(-c2cccc3cccnc23)c(=O)c2ccccc12,0.08
22,O=C(c1ccc(Oc2ccc([N+](=O)[O-])cc2)cc1)N1CCCCCC1,65.4
23,O=C(Cc1ccc([N+](=O)[O-])cc1)N1CCCCCC1,5.47
24,Cc1ccccc1NC(=O)c1cccc(S(=O)(=O)N2CCOCC2)c1,-10.8

row,SMILES,inhibition [%]
1,OC(C#CCN1CCCC1)c1ccccc1 (centres undefined),-3.04
2,c1csc(CN2CCOCC2)c1,-3.64
3,COc1cc(C(=S)N2CCN(C(c3ccccc3)c3ccccc3)CC2)cc(OC)c1O,12.6
4,CCCc1cc(=O)oc2c(C)c(OCC(=O)N3CCC[C@@H]3C(=O)O)ccc12,-11.2
5,CCOC(=O)/C(=N\Nc1cc(Cl)ccc1Cl)N1CCN(CC)CC1,46
6,COc1ccc(CN2C(=O)C(O)(CC(=O)c3ccc4c(c3)OCO4)c3ccccc32)cc1OC (centres undefined),12.6
7,Cc1[nH]c2ccccc2c1C(=O)NS(=O)(=O)Nc1ccc(F)cc1,-2.71
8,COc1ccccc1Oc1ccc(NC(=O)Cc2ccccc2)cc1,19.6
9,O=c1ccc(=O)n(-c2ccccc2)[nH]1,20
10,O=c1[nH][nH]c(=O)n1-c1ccccc1,-3.31
11,CCOC(=O)c1cn(Cc2ccc(C)cc2)nn1,75.3
12,CCOC(=O)c1cn(Cc2ccccc2)nn1,74.6
13,CCc1nnc(NC(=O)CSc2nncc(=O)n2N)s1,-12.3
14,Cn1cnnc1SCCNS(=O)(=O)c1ccccc1,2.23
15,CCOC(=O)c1c(C)[nH]c(C(=O)OCC(=O)NCc2ccc(C)cc2)c1C,-10.5
16,C/C(CC(=O)Nc1ccc(N(C)C)cc1)=N\NC(=O)c1ccc(F)cc1,8.75
17,C/C(CC(=O)Nc1ccc(N(C)C)cc1)=N\NC(=O)c1ccc(Cl)cc1,8
18,Cc1cc(C)c(S(=O)(=O)NCC(=O)NCc2ccco2)c(C)c1,0.05
19,COC1C(C)=C(C)C(=O)N1Cc1ccccc1 (centres undefined),-5.86
20,C/C(=N\O)c1ccc(Cl)cc1Cl,1.76
21,C/C(=N\O)c1cc(Cl)cc(Cl)c1O,19
22,CCCCC(=O)N=c1sc2cc(S(C)(=O)=O)ccc2n1C,-0.02
23,O=C(Nc1nnc(-c2ccccc2)o1)c1cc(Cl)sc1Cl,9.95
24,CS(=O)(=O)c1cccc(-c2nnc(NC(=O)c3ccc4ncsc4c3)o2)c1,-2.94

row,SMILES,inhibition [%]
1,COc1cccc(C(=O)Nc2cccc(-c3nnc(-c4ccccc4)o3)c2)c1,-7.83
2,O=C(Nc1nnc(-c2cccnc2)o1)c1ccccc1Cl,35.5
3,O=C(Nc1ccc(F)cc1)c1cc(Cl)sc1Cl,70.7
4,CS(=O)(=O)c1ccccc1-c1nnc(NC(=O)c2ccc3ncsc3c2)o1,10.1
5,O=C(Nc1nnc(-c2ccc(F)cc2)o1)c1cccc([N+](=O)[O-])c1,-8.79
6,COC(=O)c1ccc(C(=O)Nc2nnc(-c3cccnc3)o2)cc1,7.58
7,O=C1CC(N2CCC(c3nc4ccccc4[nH]3)CC2)C(=O)N1c1cccc(F)c1 (centres undefined),20.2
8,CCOC(=O)Cn1c(=NC(=O)CSC(C)=O)sc2cc(F)ccc21,30.8
9,Cc1nc(OCc2c(C)noc2C)c2ccccc2n1,-6.1
10,Brc1ccc(-c2ccccc2)cc1,27.1
11,Cc1ccc(OCC(=O)Nc2ccccc2C(=O)N2CCCC2)cc1,1.03
12,Cc1nnsc1C(=O)Nc1ccc(Cl)cc1,-9.77
13,Cc1nnsc1S(=O)c1ccc(Cl)cc1 (centres undefined),-4.16
14,Cc1cccc(-c2nc3cc([N+](=O)[O-])ccc3o2)c1,4.61
15,COc1ccc(-c2[nH]nc3oc(=O)cc(C)c23)cc1,7.5
16,Cc1nc2ncccn2c1-c1csc(Nc2cccc(C(=O)O)c2)n1,-13.4
17,CC1CCC(NS(=O)(=O)c2cccc3nsnc23)CC1 (centres undefined),0.44
18,CCCCOc1ccc(-c2nnn(CC(=O)Nc3ncc(CC(=O)OCC)s3)n2)cc1,78.8
19,CCC(C(=O)O)n1nnc(-c2ccc(-c3ccc(OC)cc3)cc2)n1 (centres undefined),28
20,COc1cccc(C(=O)/C=C2\NCCc3cc(OC)c(OC)cc32)c1,21.5
21,CCN1CCN(C(=O)N(c2ccccc2)c2ccccc2)CC1,-28.4
22,NC(=O)CC(NC(=O)Cc1cccc2ccccc12)c1ccc(NCCN2CCCCC2)c([N+](=O)[O-])c1 (centres undefined),3.25
23,OC1CCCN(CC(O)COC(c2ccc(F)cc2)c2ccc(F)cc2)C1 (centres undefined),-5
24,OC(COC(c1ccc(F)cc1)c1ccc(F)cc1)CN1CCCC1 (centres undefined),1.01

row,SMILES,inhibition [%]
1,CCOC(=O)C1(CCOc2ccccc2)CCN(Cc2ccc(O)c(Cl)c2)CC1,63.3
2,CN1CCN(NC(=O)c2ccc(Cl)c(S(=O)(=O)Nc3ccc(Cl)cc3)c2)CC1,-0.68
3,CCCN(CC(=O)Nc1ccccc1C)C(=O)c1ccc(C(=O)c2ccccc2)cc1,18.4
4,COc1ccc(C(=O)N2CCNC(=O)C2CC(=O)Nc2cc(Cl)ccc2OC)cc1 (centres undefined),0.76
5,O=C(Cc1ccc(-n2cccc2)cc1)NC1CCCCCC1,19.9
6,CCOC(=O)Cn1cc(/C=C/[N+](=O)[O-])c2ccccc21,72.6
7,CCOC(=O)COc1ccccc1/C=N/O,15
8,CCC(=O)Nc1cccc(NC(=O)c2ccc(Br)cc2)c1,1.37
9,COC(=O)c1cn(NC(=O)c2ccncc2)c(=O)c2ccccc12,14.3
10,COC(=O)c1cn(NC(=O)c2cccnc2)c(=O)c2ccccc12,-6.97
11,CCCCCCCCCCC(=O)NNC(=O)c1c(O)c2ccccc2n(CC)c1=O,-9.98
12,COc1cc(C(=O)NCc2ccc(F)cc2)cc(Cl)c1OC,-11.2
13,CCCCn1c(N)c(N(CCOC)C(=O)CCNC(=O)c2ccc(Cl)cc2)c(=O)[nH]c1=O,-12.2
14,O=C(NCCCCNC(=O)c1cccs1)c1cccs1,-0.35
15,O=C(CC1CCCCC1)NCc1ccccc1Cl,33
16,O=C(NCCCNC(=O)c1cccs1)c1cccs1,-16.1
17,O=C(NCc1cccs1)C12CC3CC(CC(C3)C1)C2,26.9
18,O=C(NCc1cccs1)C1CCCCC1,54
19,O=C(NCc1cccs1)C1CC1,-9.67
20,O=C(CC1CCCCC1)NCc1ccc(Cl)cc1,11
21,O=C(CCCCC(=O)NCc1cccs1)NCc1cccs1,1.23
22,COc1ccc(C(CNC(=O)c2ccccc2SC)N(C)C)cc1 (centres undefined),-4.14
23,CCCCN(C(=O)CSc1nnc(-c2ccccc2)n1C)c1c(N)n(Cc2ccccc2)c(=O)[nH]c1=O,8.96
24,Cc1nc2sc(C)c(C)c2c(=O)[nH]1,3.35

row,SMILES,inhibition [%]
1,COc1cc(CN2CCNCC2)cc(OC)c1OC,-14.6
2,COC(=O)c1ccc(NC(=O)COc2ccc(S(=O)(=O)NC(C)(C)C)cc2)cc1,-11.9
3,CC(NC(=O)CN1C(=O)NC2(CCc3ccccc32)C1=O)c1ccccc1 (centres undefined),15.4
4,CNNC(=S)Nc1ccc(Cl)cc1,-0.3
5,Cc1nnc(NC(=O)CSc2n[nH]c(-c3ccccc3C)n2)s1,5.17
6,CC(=O)Nc1cccc(NC(=O)c2ccc(Br)cc2)c1,-8.54
7,CC(=O)/C(=N/Nc1ccccc1C)N1CCOCC1,9.51
8,O=C(O)CCC(=O)Nc1ccc(Br)cn1,-12.1
9,O=C(CCC1CCCC1)Nc1ccc([N+](=O)[O-])cn1,67.7
10,O=C(CC1CCCCC1)NCc1ccc(F)cc1,55.7
11,O=C(CCC1CCCCC1)NCc1ccncc1,29
12,O=C(CCC1CCCCC1)NCc1ccccn1,79.4
13,O=C(CC1CCCCC1)NCc1ccccn1,69.6
14,O=C(CN1C(=O)NC2(CCCc3ccccc32)C1=O)N1CCCCC1 (centres undefined),6.72
15,Nc1ccc(Br)cc1C(=O)c1ccccc1,53.2
16,CCN(CC(=O)Nc1c(F)cccc1F)C(=O)CCCc1c[nH]c2ccccc12,-0.99
17,COc1cc(C(=O)OCC2CC(c3ccccc3)=NO2)cc(OC)c1OC (centres undefined),3.53
18,CCOC(=O)c1cc(-c2ccccc2)n(CC2CC(c3ccc(OC)cc3)=NO2)n1 (centres undefined),0.81
19,CC(=O)c1cc(NC(=O)c2ccccc2)c(=O)oc1C,54.9
20,Cc1oc(=O)c(NC(=O)c2ccccc2)cc1C(N)=O,-8.22
21,N/C(=N\OC(=O)c1ccc2ccccc2c1)c1ccccn1,15.8
22,COc1cccc(NC(=O)C(C)N2C(=O)c3ccccc3S2(=O)=O)c1 (centres undefined),-2.17
23,COc1ccc(-c2c([C@H]3[C@H]4C=CC[C@@H](C)[C@@H]4C(=O)N3Cc3ccccc3)ccc3ccccc23)cc1OC,60.8
